Test results: PubChem BioAssay AID1159580 (chemical genetic matrix, 2015)
Values joined by “and” are separate entries in the source; they are usually repeats but may differ in a detail not shown here. Identical values can stand only once. Among all 5,500 compounds or so, about 2,000 (36%) were called active. Roughly 18% stayed inconclusive and do not appear here. No stated cut-off is given here; in the data, active means normalized growth mostly below about 0.91 (no sharp cut-off); inconclusive means no clear call, values can overlap the other calls; inactive means mostly above about 0.92. Some of the results follow.

Test: chemical genetic growth profiling, strain panel (AID 1159580);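 further: tested at 20 µM; growth read once vehicle control cultures reached saturation at 30 °C; 1 = growth at the plate median or of vehicle wells; lower values mean less growth of the strain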
Settings: S. cerevisiae deletion strains, growth OD

Measured: normalized growth

CC(=O)O[C@@H]1CC2C(C)(C)[C@H](O)CC[C@]2(C)C2CC[C@@]3(C)[C@H](c4ccoc4)OC(=O)C4OC43[C@@]21C (stereo partly specified)
inactive: locus YAL021C, strain ccr4, active compounds read low 0.991 | locus YAL026C, strain drs2, active compounds read low 1.03 | locus YAL030W, strain snc1, active compounds read low 1.01 | locus YBL061C, strain skt5, active compounds read low 1.01 | locus YBR009C, strain hhf1, active compounds read low 1.04 | locus YBR021W, strain FUR4, active compounds read low 0.974 | locus YBR023C, strain chs3, active compounds read low 1.02 | locus YBR171W, strain sec66, active compounds read low 1.02 | locus YBR229C, strain ROT2, active compounds read low 0.957 | locus YBR231C, strain swc5, active compounds read low 1.02 | locus YBR279W, strain paf1, active compounds read low 1.01 | locus YCL011C, strain gbp2, active compounds read low 1.01 | locus YCL016C, strain dcc1, active compounds read low 1.02 | locus YCL029C, strain bik1, active compounds read low 0.993 | locus YCL061C, strain MRC1, active compounds read low 1.02 | locus YCL069W, strain vba3, active compounds read low 1 | locus YCR088W, strain abp1, active compounds read low 1.01 | locus YDL005C, strain med2, active compounds read low 1.02 | locus YDL035C, strain GPR1, active compounds read low 0.984 | locus YDL040C, strain nat1, active compounds read low 1 | locus YDL074C, strain BRE1, active compounds read low 1 | locus YDL101C, strain DUN1, active compounds read low 0.998 | locus YDL134C, strain PPH21, active compounds read low 1.03 | locus YDL185W, strain tfp1, active compounds read low 0.97 | locus YDL192W, strain arf1, active compounds read low 0.999 | locus YDR001C, strain nth1, active compounds read low 1.01 | locus YDR069C, strain doa4, active compounds read low 1.04 | locus YDR101C, strain arx1, active compounds read low 0.967 | locus YDR137W, strain rgp1, active compounds read low 1.02 | locus YDR159W, strain sac3, active compounds read low 1.05 | locus YDR162C, strain NBP2, active compounds read low 0.999 | locus YDR195W, strain ref2 1.03 | locus YDR297W, strain sur2, active compounds read low 1.01 | locus YDR318W, strain mcm21, active compounds read low 0.996 | locus YDR334W, strain swr1, active compounds read low 1.01 | locus YDR335W, strain msn5, active compounds read low 1.03 | locus YDR388W, active compounds read low 1 | locus YDR392W, strain spt3, active compounds read low 0.834 | locus YDR502C, strain sam2, active compounds read low 1.01 | locus YEL003W, strain gim4, active compounds read low 1.03 | locus YEL037C, strain rad23, active compounds read low 1.01 | locus YEL061C, strain CIN8 (second series), active compounds read low 1.02 | locus YER015W, strain faa2, active compounds read low 1.01 | locus YER016W, strain bim1, active compounds read low 1.02 | locus YER110C, active compounds read low 0.98 | locus YER111C, strain swi4, active compounds read low 1.02 | locus YER155C, strain BEM2 (second series), active compounds read low 1.03 | locus YER155C, strain BEM2, active compounds read low 1.01 | locus YER167W, strain BCK2, active compounds read low 0.996 | locus YFR010W, strain ubp6, active compounds read low 1.04 | locus YGL078C, strain dbp3, active compounds read low 1.01 | locus YGL086W, strain mad1, active compounds read low 0.984 | locus YGL167C, strain pmr1, active compounds read low 1.01 | locus YGL173C, strain kem1, active compounds read low 1.01 | locus YGL227W, strain vid30, active compounds read low 1.02 | locus YGL240W, strain doc1, active compounds read low 1.04 | locus YGL248W, strain PDE1, active compounds read low 1.01 | locus YGL253W, strain hxk2, active compounds read low 0.997 | locus YGR135W, strain pre9, active compounds read low 1.05 | locus YGR252W, strain gcn5, active compounds read low 1.04 | locus YHR013C, strain ard1, active compounds read low 1.02 | locus YHR027C, strain rpn1, active compounds read low 1.01 | locus YHR030C, strain SLT2, active compounds read low 1.07 | locus YHR079C, strain IRE1 (second series), active compounds read low 0.983 | locus YHR079C, strain IRE1, active compounds read low 1.05 | locus YHR094C, strain hxt1, active compounds read low 0.989 | locus YHR129C, strain ARP1, active compounds read low 1.01 | locus YHR142W, strain chs7, active compounds read low 0.939 | locus YHR200W, strain rpn10, active compounds read low 0.996 | locus YIL066C, strain RNR3, active compounds read low 0.973 | locus YIL073C, strain SPO22, active compounds read low 0.958 | locus YIL125W, strain kgd1, active compounds read low 0.962 | locus YIR030C, strain dcg1, active compounds read low 0.988 | locus YJL092W, strain hpr5, active compounds read low 1.02 | locus YJL095W, strain BCK1 (second series), active compounds read low 1.02 | locus YJL095W, strain BCK1, active compounds read low 1.06 and 1.08 | locus YJL115W, strain asf1, active compounds read low 1.02 | locus YJL129C, strain trk1, active compounds read low 1 | locus YJL134W, strain LCB3, active compounds read low 0.991 | locus YJL154C, strain vps35, active compounds read low 0.999 | locus YJL164C, strain tpk1, active compounds read low 1.02 | locus YJL166W, strain qcr8, active compounds read low 1.02 | locus YJL168C, strain set2, active compounds read low 0.996 | locus YJL187C, strain SWE1 (second series), active compounds read low 1.02 | locus YJL187C, strain SWE1, active compounds read low 1.01 | locus YJR043C, strain POL32, active compounds read low 0.977
